In PubChem BioAssay (NCATS):
Where “and” joins values, the source holds several entries; their conditions need not be identical. Equal values may be shown once. Records with an inconclusive call do not appear. Where a structure was tested more than once in an assay, its records may differ in their call. Calls of active or inactive are those of the source. Unless noted, calls follow the shape of the full dose curve.

Tests used:
[1] = Cell Viability - BJ (AID 421); conditions: BJ fibroblast viability, qHTS;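 also: potency is read from the fitted curve at half-maximal effect; cells exposed to compound for 40 hours at 37 °C before readout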
Method in brief: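 Cytotoxicity in human BJ foreskin fibroblasts is scored as loss of cellular ATP after a 40-hour exposure, measured by luciferase luminescence. Controls are DMSO and 100 uM tamoxifen.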

[2] = Cell Viability - Hek293 (AID 427;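 active = compounds whose dose-response curve shows a full or clear partial loss of cell viability, called from curve shape rather than a numeric limit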;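 also: potency is read from the fitted curve at half-maximal effect; cells exposed to compound for 40 hours at 37 °C before reading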); conditions: qHTS
Method in brief: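 qHTS, human embryonic kidney (adenovirus-transformed) cells; 40 hr cpd, 37 °C; CellTiter-Glo ATP luminescence. Norm: DMSO = 0, 100 uM tamoxifen = 100% inhibition. Hill-fit AC50.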

[3] = Cell Viability - MRC5 (AID 434); conditions: MRC5 lung fibroblast viability, qHTS;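 also: potency is read from the fitted curve at half-maximal effect; potency reflects cytotoxicity seen as loss of intracellular ATP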
Method in brief: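 qHTS cytotoxicity in human lung fibroblast MRC5 cells; 40 hr treatment, 37 °C; cellular ATP by luciferase luminescence; DMSO = 0%, 100 uM tamoxifen = 100% inhibition; Hill-fit AC50.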

[4] = Cell Viability - SK-N-SH (AID 435); conditions: SK-N-SH neuroblastoma cell viability qHTS;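 also: potency is read from the fitted curve at half-maximal effect; compound exposure lasted 40 h at 37 °C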
Method in brief: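 Luminescent ATP signal served as the viability read-out after 40 hours of compound treatment of human neuroblastoma SK-N-SH cells. Concentration-response data, scaled between DMSO and 100 uM tamoxifen, gave AC50 values by standard Hill modeling.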

[5] = biological target: Mitogen-activated protein kinase 10 (Mus musculus) (UniProt Q61831); assay: JNK3 AlphaScreen Assay (AID 530; active = well fitted curve in either direction with a large enough effect, not every such curve was filed as active;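 also: kinase came from lysate of stimulated human HepG2 cells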; also: potency is read from the fitted curve at half-maximal effect;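 as to activity change, negative = inhibition: signal reports phosphorylation of biotinylated GST-cJun 1-79 at Ser73 with 10 µM ATP; % is scaled to controls: 0 for no effect and ±100 for the full control effect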); conditions: JNK3 lysate, c-Jun phosphorylation; series mostly up to 57.1 µM
Method in brief: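 Room-temperature AlphaScreen kinase assay; pre-activated HepG2 lysate as JNK3 source, biotin-GST-cJun(1-79) substrate, 10 uM ATP, compound 15 min preincubation.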

[6] = Cell Viability - N2a (AID 540; active = well fitted curve in the direction sought with a large enough effect; an effect the other way counts as inactive or inconclusive; also: nearly all actives have a fitted effect of over 45% in size; also: potency is read from the fitted curve at half-maximal effect;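 as to activity change, negative = cytotoxicity: plate controls were DMSO alone for no effect and tamoxifen control for full effect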); conditions: N2a mouse neuroblastoma cell viability; activity change, negative = cytotoxicity: at 92.2 µM (top of the series)
Method in brief: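 Mouse neuroblastoma N2a cells (1500/well) were preincubated 5 hr at 37 °C, then exposed to compounds for 40 hr at 37 °C in complete medium. Viability was read as intracellular ATP by CellTiter-Glo luminescence; AC50 from Hill fits.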

[7] = Cell Viability - HUV-EC-C (AID 542; active = well fitted curve in the direction sought with a large enough effect; an effect the other way counts as inactive or inconclusive; also: % is scaled to controls: 0 for no effect and ±100 for the full control effect; nearly all actives have a fitted effect of over 35% in size); conditions: HUV-EC-C endothelial cell viability, qHTS; series mostly up to 92.2 µM
Method in brief: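 HUV-EC-C normal human vascular endothelial cells, 1000 cells/well, pre-incubated 5 hr at 37 °C, then exposed to compounds for 40 hr at 37 °C in complete medium. Viability measured as intracellular ATP by CellTiter-Glo luminescence; AC50 from Hill fits.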

[8] = Cell Viability - H-4-II-E (AID 543; active = well fitted curve in the direction sought with a large enough effect; an effect the other way counts as inactive or inconclusive; also: nearly all actives have a fitted effect of over 35% in size; also: potency is read from the fitted curve at half-maximal effect); conditions: H-4-II-E rat hepatoma viability; series mostly up to 92.2 µM
Method in brief: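 Rat hepatoma H-4-II-E cells (1500/well) were plated, incubated 5 hr at 37 °C, then exposed to compounds for 40 hr at 37 °C. Cellular ATP was read by CellTiter-Glo luminescence; AC50 came from Hill-equation fits of concentration-response data.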

[9] = Cell Viability - Renal Proximal Tubule (AID 545; active = well fitted curve in the direction sought with a large enough effect; an effect the other way counts as inactive or inconclusive;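 also: 0% = DMSO only and -100% = 100 µM tamoxifen; nearly all actives have a fitted effect of over 40% in size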); conditions: renal proximal tubule cells viability, primary cells of rat origin; activity change, negative = cytotoxicity: at 91.7 µM (top of the series)
Method in brief: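 Luminescent ATP signal (CellTiter-Glo) served as the viability read-out after 40 hr compound exposure of freshly isolated rat proximal tubule cells at 37 °C. Concentration-dependent ATP loss was fitted with the Hill equation to give AC50.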

[10] = Cell Viability - Jurkat (AID 426;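 active = dose-dependent loss of cell ATP signal giving a full or clear fitted curve, ranked by lower potency value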; also: potency is read from the fitted curve at half-maximal effect); conditions: qHTS
Method in brief: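 Jurkat (clone E6-1, human T-cell leukemia) cells, 5000/well in complete medium, were exposed to compound for 40 hr at 37 °C. Viability was read as intracellular ATP by CellTiter-Glo luminescence; AC50 came from Hill fits of concentration-response data.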

[11] = Cell Viability - HepG2 (AID 433); conditions: qHTS;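 also: potency is read from the fitted curve at half-maximal effect; potency for ATP loss meaning cytotoxicity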
Method in brief: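 Read-out is luciferase-based quantitation of cellular ATP as a measure of viable HepG2 cells after 40 h treatment at 37 °C. Signal decrease is scaled between DMSO-only and 100 uM tamoxifen controls, with AC50 fitted by the Hill equation.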

[12] = Cell Viability - NIH 3T3 (AID 541; active = well fitted curve in the direction sought with a large enough effect; an effect the other way counts as inactive or inconclusive;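 also: plate controls were DMSO alone for no effect and tamoxifen positive control for full effect; nearly all actives have a fitted effect of over 25% in size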); conditions: NIH 3T3 cell viability, qHTS; activity change, negative = cytotoxicity: at 92.2 µM (top of the series)
Method in brief: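 NIH 3T3 mouse embryo fibroblasts (1000 cells/well) were plated in complete medium and treated with compound for 40 hr at 37 °C. Viability was read as intracellular ATP by CellTiter-Glo luminescence; AC50 values came from Hill-equation fits of concentration-response data.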

[13] = Cell Viability - SH-SY5Y (AID 544; active = well fitted curve in the direction sought with a large enough effect; an effect the other way counts as inactive or inconclusive;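 also: 0% = DMSO alone and -100% = 100 µM tamoxifen; nearly all actives have a fitted effect of over 55% in size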); conditions: SH-SY5Y neuroblastoma cell viability; viability change, negative = cytotoxic: at 92.2 µM (top of the series)
Method in brief: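 Human neuroblastoma SH-SY5Y cells (1500/well) in complete medium were exposed to compounds for 40 hr at 37 °C; intracellular ATP was then quantified by CellTiter-Glo luminescence after 20 min at room temperature. AC50 came from Hill-equation concentration-response fits.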

[14] = AP1 Signaling Pathway (AID 357; active = well fitted curve in either direction with a large enough effect, not every such curve was filed as active;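 also: ME-180 reporter cells stimulated with EGF at its EC50 level; % is scaled to controls: 0 for no effect and ±100 for the full control effect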); conditions: ME-180 AP-1-bla reporter, EGF-induced, beta-lactamase ratio, 5 h; at 38 µM (top of the series)
Method in brief: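 First, ME-180 AP-1-bla cells were cultured overnight at 37 °C in low-serum Opti-MEM. Next, titrated compounds with EC50 EGF were incubated 5 hours. Finally, CCF4 was added for 2.5 hours and the 460/530 nm ratio recorded.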

[15] = NFAT Signaling Pathway (AID 444; active = well fitted curve in either direction with a large enough effect, not every such curve was filed as active;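 also: carbachol stimulus at about its EC50 of 1 µM final; % is scaled to controls: 0 for no effect and ±100 for the full control effect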); conditions: Jurkat NFAT-bla M1, carbachol, beta-lactamase ratio, 5 h; at 38 µM (top of the series) unless noted
Method in brief: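 Read-out: CCF4 FRET ratio (460 nm/530 nm) after 1 h RT dye loading, used for %activity and AC50 from titration series. Cells: Jurkat NFAT-β-lactamase/M1 line, treated with compound plus 1 uM carbachol for 5 h, 37 °C.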

[16] = biological target: Glucocorticoid receptor (Homo sapiens) (UniProt P04150); assay: GR-GFP Redistribution (AID 450;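 active = compounds whose dose series gives a full or clear partial fitted curve of increased nuclear translocation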; also: potency is read from the fitted curve at half-maximal effect); conditions: U2OS GR-GFP nuclear translocation, laser cytometry, 2 h
Sequence of Glucocorticoid receptor (Homo sapiens) (P04150 whole entry, looked up, the tested form may be a part): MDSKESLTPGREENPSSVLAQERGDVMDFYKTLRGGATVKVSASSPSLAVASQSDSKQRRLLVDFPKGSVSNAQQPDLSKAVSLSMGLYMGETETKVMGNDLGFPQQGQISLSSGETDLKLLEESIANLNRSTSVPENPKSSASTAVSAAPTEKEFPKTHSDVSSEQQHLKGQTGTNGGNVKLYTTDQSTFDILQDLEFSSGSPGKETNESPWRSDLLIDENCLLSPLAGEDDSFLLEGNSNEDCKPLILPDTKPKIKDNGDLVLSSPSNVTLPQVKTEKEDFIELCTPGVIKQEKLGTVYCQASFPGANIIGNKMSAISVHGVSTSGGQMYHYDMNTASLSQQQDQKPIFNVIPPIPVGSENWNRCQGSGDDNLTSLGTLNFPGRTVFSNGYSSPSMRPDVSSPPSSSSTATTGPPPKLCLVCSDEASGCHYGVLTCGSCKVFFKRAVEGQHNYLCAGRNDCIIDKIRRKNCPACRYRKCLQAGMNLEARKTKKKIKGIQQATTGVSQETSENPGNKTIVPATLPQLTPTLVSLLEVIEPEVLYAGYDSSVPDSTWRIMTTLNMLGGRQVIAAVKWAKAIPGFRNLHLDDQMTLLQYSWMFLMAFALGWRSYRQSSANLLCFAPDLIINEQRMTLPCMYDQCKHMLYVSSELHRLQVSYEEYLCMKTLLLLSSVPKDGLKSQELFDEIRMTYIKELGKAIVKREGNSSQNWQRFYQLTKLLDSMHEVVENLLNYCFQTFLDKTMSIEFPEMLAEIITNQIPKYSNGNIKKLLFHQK

[17] = biological target: Glucocorticoid receptor (Homo sapiens) (UniProt P04150); assay: GR-EFC Redistribution (AID 451); conditions: CHO-K1 GR-EFC translocation, beta-gal luminescence, 2 h; also: potency is read from the fitted curve at half-maximal effect
Method in brief: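 Translocation of GR-ED fusion to nuclear EA restores b-gal, read by luminescence after 1 h room-temperature detection. Engineered CHO-K1 biosensor cells, 1,000/well, exposed 2 h at 37 C to titrations up to 46 uM final.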

[18] = biological target: Cytochrome P450 1A2 (Homo sapiens) (UniProt P05177); assay: p450-cyp1a2 (AID 410); conditions: recombinant CYP1A2, luciferin-ME demethylation, luminescence; series mostly up to 57 µM; also: potency is read from the fitted curve at half-maximal effect
Sequence of Cytochrome P450 1A2 (Homo sapiens) (P05177 whole entry, looked up): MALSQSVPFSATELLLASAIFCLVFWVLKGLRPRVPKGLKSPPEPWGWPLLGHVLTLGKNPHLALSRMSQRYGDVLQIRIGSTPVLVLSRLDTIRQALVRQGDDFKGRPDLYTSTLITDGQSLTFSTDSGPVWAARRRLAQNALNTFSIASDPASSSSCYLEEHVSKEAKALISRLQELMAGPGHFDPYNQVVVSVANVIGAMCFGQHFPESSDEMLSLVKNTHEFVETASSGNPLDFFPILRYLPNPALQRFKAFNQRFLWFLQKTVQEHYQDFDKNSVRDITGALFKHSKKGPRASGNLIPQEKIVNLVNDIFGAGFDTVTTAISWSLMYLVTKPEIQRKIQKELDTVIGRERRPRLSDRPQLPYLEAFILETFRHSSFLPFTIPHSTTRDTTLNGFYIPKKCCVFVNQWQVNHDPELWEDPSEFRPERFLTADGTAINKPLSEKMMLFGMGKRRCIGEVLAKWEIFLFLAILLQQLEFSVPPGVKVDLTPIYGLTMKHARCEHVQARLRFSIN
Method in brief: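 Human CYP1A2 (20nM) demethylated Luciferin-ME at its Km (100uM) in 100mM KPO4. After 10 min compound preincubation, NADPH regeneration ran the reaction 60 min at room temperature. Luciferin was read by luminescence, normalized to 57 uM furafylline.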

[19] = Stat Signaling Pathway (AID 446; active = well fitted curve in either direction with a large enough effect, not every such curve was filed as active;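 also: ME-180 cervical cancer cells given 40 pM IL-6 alongside compound; SIE-controlled beta-lactamase reporter measured as 460/530 nm FRET emission ratio; % is scaled to controls: 0 for no effect and ±100 for the full control effect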); conditions: ME-180 SIE beta-lactamase reporter, IL-6 stimulated, 5 h; at 38 µM (top of the series)
Method in brief: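 Screening format detects activators and inhibitors alike: ME-180 SIE-bla cells stimulated at 40 pM IL-6 for 5 hrs with compound, then dual-emission beta-lactamase read at 405 nm excitation.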

CN(C)c1ccc(N=NS(=O)(=O)O)cc1
inactive: Potency [1] > 92 µM | Potency [2] > 92 µM | Potency [3] > 92 µM | Potency [4] > 92 µM | Potency [5] | Potency [7] | activity change, negative = cytotoxicity [9] 12.3%
active: Potency [6] 31.6 µM | Potency [8] 0.126 µM

Nc1nc2ccc([N+](=O)[O-])cc2s1
inactive: Potency [1] > 92 µM | Potency [10] > 92 µM | Potency [2] > 92 µM | Potency [11] > 92 µM | Potency [3] > 92 µM | Potency [4] > 92 µM | Potency [5] | Potency [7]

CN(C)CCC(c1ccc(Cl)cc1)c1ccccn1 (stereo unspecified)
inactive: Potency [1] > 92 µM | Potency [10] > 92 µM | Potency [2] > 92 µM | Potency [11] > 92 µM | Potency [3] > 92 µM | Potency [4] > 92 µM | Potency [5] | Potency [6] | Potency [12] | Potency [7] | Potency [8] | Potency [13] | activity change, negative = cytotoxicity [9] -6.06%

COc1ccccc1N1CCN(CCN(C(=O)c2ccc(I)cc2)c2ccccn2)CC1
inactive: activity change, negative = inhibition [14] -13.6% | activity change, negative = inhibition [15] -16.4% | Potency [16] > 46 µM | Potency [17] > 46 µM | Potency [5]

CC(C)NC[C@H](O)COc1cccc2[nH]ccc12
inactive: Potency [16] > 46 µM | Potency [17] > 46 µM | Potency [5]

COC1=C(OC)C(=O)c2ccccc2C1=O
active: Potency [18] 3.98 µM
inactive: activity change, negative = inhibition [15] -8.88% | Potency [16] > 46 µM | Potency [17] > 46 µM

C[C@@H](CN1CCC(Cc2ccccc2)CC1)[C@@H](O)c1ccc(O)cc1
inactive: Potency [16] > 46 µM | Potency [17] > 46 µM | Potency [5]

Oc1cc2c(cc1O)CN(C(=S)NCCc1ccc(Cl)cc1)CCC2
active: Potency [18] 12.6 µM and 20 µM
inactive: activity change, negative = inhibition [15] -18.1% | activity, negative = inhibition [19] 6.62% | Potency [16] > 46 µM | Potency [17] > 46 µM
inactive and 10 µM (active): Potency [5]

CCCCCCCCCCCCCCCCCC(=O)O
inactive: Potency [1] > 92 µM | Potency [10] > 92 µM | Potency [2] > 92 µM | Potency [11] > 92 µM | Potency [3] > 92 µM | Potency [4] > 92 µM | Potency [5] | Potency [6] | Potency [12] | Potency [7] | Potency [8] | Potency [13] | activity change, negative = cytotoxicity [9] -6.5%

O=C(O)[C@@H]1C[C@@H](C(=O)O)N1
inactive: Potency [16] > 46 µM | Potency [17] > 46 µM | Potency [5]
active: Potency [18] 31.6 µM

O=C(O)c1cc(O)c(O)c(O)c1
inactive: Potency [1] > 92 µM | Potency [11] > 92 µM | Potency [3] > 92 µM | Potency [5] | Potency [6] | Potency [7] | activity change, negative = cytotoxicity [9] -19.1%
active: activity change, negative = cytotoxicity [12] -98.1%
